Results filed as inconclusive are left out. Calls of active or inactive are those of the source. Unless noted, the rule behind the calls is not given here.
Tests used:
[1] = antimalarial activity against Dd2 strain (AID 2302;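 active = growth inhibition above 50% at the single 2 µM test dose, taken to imply half-maximal potency below 2 µM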;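 note: 0% = DMSO untreated growth and 100% = chloroquine plus artemisinin killed control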); conditions: P. falciparum Dd2 in RBCs, LDH growth readout, 72 h; at 2 µM; stronger effect = higher value
[2] = HepG2 cytotoxicity, primary screen, cytotoxicity control for P. falciparum antimalarial project, cell-based, ATP luminescence (AID 2303;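 active = inhibition above 50%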;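 note: 0% = DMSO wells and 100% = digitonin-killed cells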); conditions: HepG2 viability, 24-48 h, at 10 µM, stronger effect = higher value
[3] = target: L-lactate dehydrogenase (Plasmodium falciparum (isolate CDC / Honduras)) (UniProt Q27743); test: PfLDH activity inhibition – cell lysate, 3D7 strain, counter-screen for P. falciparum growth inhibition project (AID 2304);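 note: 0% = vehicle and 100% = reference inhibitor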; conditions: P. falciparum 3D7 crude extract, LDH APAD/NBT absorbance; at 2 µM; stronger effect = higher value
[4] = inhibition of 3D7 malaria parasite growth – strain 3D7 (AID 2306);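 note: 0% = DMSO wells and 100% = chloroquine plus artemisinin control wells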; conditions: P. falciparum 3D7 erythrocytic growth, LDH absorbance, 72 h; at 2 µM; stronger effect = higher value
[5] = circadian clock period modulators, cell-based, LOPAC library, luminescence reporter (AID 2774); conditions: circadian reporter cells, at 7 µM, actives lie on both sides;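 note: values are relative to mean of DMSO wells on each plate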
[6] = target: ATP-dependent translocase ABCB1 (Homo sapiens) (UniProt P08183); test: MDR1 (ABCB1) efflux transporter inhibition, cell-based (AID 377; in the data active = fluorescence slope change above about 50%); conditions: MDR1-expressing cells, fluorescent substrate accumulation slope; stronger effect = higher value; concentration not given here
[7] = tested on: Hepatitis C virus NS3 helicase; test: HCV NS3 helicase inhibitors, primary screen, biochemical, fluorescence polarization, LOPAC1280 library (AID 687035; in the data active = inhibition above about 37%); conditions: Purified HCV NS3 helicase, Cy5-dT15 ssDNA binding fluorescence polarization; stronger effect = higher value; concentration not given here
[8] = Cy5 fluorescence quenching or enhancement artefacts, artefact control for HCV NS3 helicase inhibitor project, biochemical, LOPAC1280 (AID 687037); conditions: Cy5-DNA-NS3h complex fluorescence interference counterscreen
[9] = liver-stage malaria parasite growth inhibition, primary screen, cell-based, HepG2, luciferase luminescence, HepG2 viability (AID 624349; in the data active = parasite load remaining mostly below about 12%, no sharp cut-off; inactive = mostly above about 10%;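 note: 100% = mean of DMSO negative control wells on the same plate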); conditions: P. berghei liver stage in HepG2, luciferase luminescence, concentration not given here; parasite load remaining: stronger effect = lower value; viability: measured here: HepG2 viability without parasites

ATP-dependent translocase ABCB1 (Homo sapiens), sequence (P08183 whole entry, looked up): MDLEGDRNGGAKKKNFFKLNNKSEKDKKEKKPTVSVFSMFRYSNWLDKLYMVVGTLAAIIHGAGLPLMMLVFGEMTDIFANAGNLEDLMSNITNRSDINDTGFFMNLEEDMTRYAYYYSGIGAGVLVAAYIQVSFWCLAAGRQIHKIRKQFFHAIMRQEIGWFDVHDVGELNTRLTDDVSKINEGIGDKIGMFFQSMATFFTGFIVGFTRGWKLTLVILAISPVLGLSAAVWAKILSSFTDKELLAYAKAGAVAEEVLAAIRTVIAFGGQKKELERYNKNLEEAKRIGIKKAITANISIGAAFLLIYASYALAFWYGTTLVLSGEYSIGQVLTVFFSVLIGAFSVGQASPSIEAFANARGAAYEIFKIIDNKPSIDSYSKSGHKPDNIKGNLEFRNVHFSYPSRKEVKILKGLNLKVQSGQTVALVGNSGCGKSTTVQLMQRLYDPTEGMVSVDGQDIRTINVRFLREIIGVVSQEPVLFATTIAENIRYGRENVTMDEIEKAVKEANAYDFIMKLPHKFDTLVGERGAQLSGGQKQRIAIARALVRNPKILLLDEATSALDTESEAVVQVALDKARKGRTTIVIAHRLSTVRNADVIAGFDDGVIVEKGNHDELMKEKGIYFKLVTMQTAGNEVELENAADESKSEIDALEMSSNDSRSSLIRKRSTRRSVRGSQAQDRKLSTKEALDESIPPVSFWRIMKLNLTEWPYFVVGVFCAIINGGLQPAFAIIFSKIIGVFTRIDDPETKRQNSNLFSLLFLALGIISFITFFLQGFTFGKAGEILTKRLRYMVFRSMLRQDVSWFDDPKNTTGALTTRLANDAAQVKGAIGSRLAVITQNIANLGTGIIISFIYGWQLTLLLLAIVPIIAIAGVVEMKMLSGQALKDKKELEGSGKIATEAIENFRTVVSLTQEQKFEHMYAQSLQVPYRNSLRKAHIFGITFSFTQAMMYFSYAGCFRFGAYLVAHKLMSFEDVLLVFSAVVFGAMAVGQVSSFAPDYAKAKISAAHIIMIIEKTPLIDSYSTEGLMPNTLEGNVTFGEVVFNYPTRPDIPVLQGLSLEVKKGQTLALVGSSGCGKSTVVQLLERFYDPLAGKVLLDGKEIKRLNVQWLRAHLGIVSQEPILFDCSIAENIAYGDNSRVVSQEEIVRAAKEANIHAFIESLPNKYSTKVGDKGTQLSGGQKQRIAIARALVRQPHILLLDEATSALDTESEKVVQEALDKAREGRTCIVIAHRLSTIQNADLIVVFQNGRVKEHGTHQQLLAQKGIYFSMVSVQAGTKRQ
L-lactate dehydrogenase (Plasmodium falciparum (isolate CDC / Honduras)), sequence (Q27743 whole entry, looked up): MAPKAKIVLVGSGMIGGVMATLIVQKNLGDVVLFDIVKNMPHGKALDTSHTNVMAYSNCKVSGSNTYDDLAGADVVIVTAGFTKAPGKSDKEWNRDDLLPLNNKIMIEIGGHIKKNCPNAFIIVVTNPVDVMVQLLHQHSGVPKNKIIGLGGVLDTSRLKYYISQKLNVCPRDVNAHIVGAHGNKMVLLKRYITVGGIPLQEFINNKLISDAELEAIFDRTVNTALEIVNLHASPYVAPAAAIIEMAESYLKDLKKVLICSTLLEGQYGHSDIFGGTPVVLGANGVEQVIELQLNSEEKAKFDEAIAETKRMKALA

## CN(C)CCCOc1ccc(-c2nc(-c3ccc4c(c3)CCC4=NO)c(-c3ccncc3)[nH]2)cc1
[1]
  growth inhibition: 63% (active)
[2]
  inhibition: 68% (active)
[3]
  inhibition: -3% (inactive)
[4]
  growth inhibition: 96% (active)

## C[C@@H]([C@@H](CCCc1ccc(Cl)cc1)C(=O)N[C@H](C(=O)Nc1cccnc1)C(C)(C)C)N(O)C=O
[1]
  growth inhibition: 99% (active)
[2]
  inhibition: 7% (inactive)
[3]
  inhibition: 1% (inactive)
[4]
  growth inhibition: 100% (active)

## CCN(CC)C(C)C(=O)N1c2ccccc2Sc2ccccc21 (stereo unspecified)
[5]
  period change: 0.095 h (inactive)

## COc1ccc(C(=O)O[C@H]2CC[C@@]3(C)C4CCC5[C@]6(O)[C@@H](O)[C@H](O)[C@H]7[C@@H](CN8C[C@@H](C)CC[C@H]8[C@@]7(C)O)[C@@H]6C[C@@]53O[C@]42O)cc1OC (stereo partly specified)
[6]
  fluorescence slope change: 2.5% (inactive)

## COc1cc2nc(N3CCN(C(=O)OCc4ccccc4)C(C(=O)NC(C)(C)C)C3)nc(N)c2cc1OC (stereo unspecified)
[5]
  period change: 0.085 h (inactive)
[7]
  inhibition: -3% (inactive)
[8]
  fluorescence ratio (interference): 1 (inactive)

## O=C(O)CCCCCC[C@H]1C(=O)NC(=O)N1CC[C@@H](O)C1CCCCC1
[5]
  period change: 0.18 h (inactive)

## CC1Nc2ccccc2C1NC(=O)c1ccc(Cl)c(S(N)(=O)=O)c1 (stereo unspecified)
[6]
  fluorescence slope change: 26.2% (inactive)

## OC[C@H]1O[C@@H](n2cnc3c(N[C@H]4CC5CCC4C5)ncnc32)[C@H](O)[C@@H]1O (stereo partly specified)
[5]
  period change: -0.33 h (inactive)

## CC(C)C[C@H](N)CSSC[C@@H](N)CC(C)C
[5]
  period change: -0.095 h (inactive)

## C[N+](C)(CCCCCC[N+](C)(C)CCCN1C(=O)c2cccc3cccc(c23)C1=O)CCCN1C(=O)c2cccc3cccc(c23)C1=O
[5]
  period change: -0.055 h (inactive)

## CC(COc1ccc(/C=C/c2ccccc2)cc1)[N+](C)(C)C (stereo unspecified)
[5]
  period change: -0.13 h (inactive)
[7]
  inhibition: -1% (inactive)
[8]
  fluorescence ratio (interference): 1 (inactive)

## N#C/C(=C\c1c[nH]c2ccccc12)C(=O)c1ccc(O)c(O)c1
[5]
  period change: 0.275 h (inactive)

## CCC(C(=O)C(C)C(O)C(C)CCc1ccc(C)c(O)c1C(=O)O)[C@H]1O[C@](CC)([C@H]2CCC(O)(CC)[C@H](C)O2)C[C@@H]1C (stereo partly specified)
[6]
  fluorescence slope change: 130% (active)

## CCCCCCCCCCCCCCCCOCC(COCC(F)(F)F)OP(=O)(O)OCO (stereo unspecified)
[5]
  period change: 0.01 h (inactive)

## NC(=NCCC[C@H](N)C(=O)O)NO
[5]
  period change: -0.09 h (inactive)

## CCCCC#Cc1nc(N)c2ncn([C@@H]3O[C@H](C(=O)NCC)[C@@H](O)[C@H]3O)c2n1
[5]
  period change: -0.015 h (inactive)

## NCCCCNS(=O)(=O)c1cccc2c(Cl)cccc12
[5]
  period change: 0.09 h (inactive)

## COc1ccccc1N1CCN(CCN(C(=O)c2ccc(I)cc2)c2ccccn2)CC1
[5]
  period change: 0.08 h (inactive)
[7]
  inhibition: -4% (inactive)
[8]
  fluorescence ratio (interference): 0.9 (inactive)

## C=N[C@@H](C(=O)N[C@@H]1C(=O)C2[C@@H](C(=O)O)C(C)(C)S[C@@H]21)c1ccccc1 (stereo partly specified)
[6]
  fluorescence slope change: 10.1% (inactive)

## CCCCCCCCCCCCCCCCCCNC(=O)OCC(COP(=O)([O-])OCC[n+]1ccsc1)OC (stereo unspecified)
[5]
  period change: -0.05 h (inactive)
[7]
  inhibition: 0% (inactive)
[8]
  fluorescence ratio (interference): 1 (inactive)

## Ic1ccc(N2CCN(Cc3c[nH]c4ncccc34)CC2)cc1
[5]
  period change: 0.1 h (inactive)
[7]
  inhibition: 6% (inactive)
[8]
  fluorescence ratio (interference): 0.9 (inactive)

## CCCn1c(=O)c2[nH]c(-c3ccc(OCC(=O)NCCN)cc3)nc2n(CCC)c1=O
[5]
  period change: -0.09 h (inactive)
[7]
  inhibition: -2% (inactive)
[8]
  fluorescence ratio (interference): 1 (inactive)

## Cn1cnc2c(NC3CCCC3)ncnc21
[5]
  period change: 0.425 h (inactive)

## CCCC(=O)NCCc1c2n(c3ccc(OC)cc13)Cc1ccccc1-2
[5]
  period change: 0.125 h (inactive)

## CCCCN1CCC(n2c(=O)[nH]c3ccccc32)CC1
[5]
  period change: -0.16 h (inactive)
[7]
  inhibition: -2% (inactive)
[8]
  fluorescence ratio (interference): 1 (inactive)

## CC(C)CN(C)c1nc(N)c(C(=O)N=C(N)N)nc1Cl
[5]
  period change: 0 h (inactive)

## O=C(O)[C@@H]1C[C@H](C(=O)O)N1
[5]
  period change: -0.02 h (inactive)
[7]
  inhibition: -1% (inactive)
[8]
  fluorescence ratio (interference): 1.1 (inactive)

## NC(=S)NCCCC(N)C(=O)O (stereo unspecified)
[5]
  period change: -0.05 h (inactive)

## O=S(=O)(O)C1CCNCC1
[5]
  period change: 0.07 h (inactive)

## OC[C@H]1O[C@@H](n2cnc3c(Nc4ccccc4)ncnc32)C(O)[C@H]1O (stereo partly specified)
[5]
  period change: -0.12 h (inactive)

## NCC1OC(OC2C(N)CC(N)C(O)C2O[C@@H]2O[C@H](CO)[C@H](OC3OC(CN)C(O)C(O)C3N)C2O)C(N)C(O)C1O (stereo partly specified)
[6]
  fluorescence slope change: 78.1% (active)

## NC(N)=NCCSSCCN=C(N)N
[5]
  period change: 0.065 h (inactive)

## O=C(O)[C@@H]1C[C@@H](C(=O)O)N1
[5]
  period change: -0.1 h (inactive)
[7]
  inhibition: -1% (inactive)
[8]
  fluorescence ratio (interference): 1 (inactive)

## CN1CCc2cc(O)c(O)cc2C(c2ccccc2)C1 (stereo unspecified)
[5]
  period change: 0.07 h (inactive)
[7]
  inhibition: -5% (inactive)
[8]
  fluorescence ratio (interference): 1 (inactive)

## Cc1c(C)c2c(c(C)c1O)CCC(C)(CN1CCN(c3cc(N4CCCC4)nc(N4CCCC4)n3)CC1)O2 (stereo unspecified)
[5]
  period change: 0.14 h (inactive)

## NCCNC(=O)c1ncsc1-c1cccc(F)c1
[5]
  period change: 0.08 h (inactive)
[7]
  inhibition: -3% (inactive)
[8]
  fluorescence ratio (interference): 1 (inactive)

## Cc1ccccc1CNc1ncnc2c1ncn2C1OC(CO)C(O)C1O (stereo unspecified)
[5]
  period change: -0.235 h (inactive)

## CCCCCCCCCCCCCCCC(=O)NCC(COP(=O)([O-])OCC[N+](C)(C)C)OCC (stereo unspecified)
[5]
  period change: -0.285 h (inactive)

## CCOc1ccc2ccccc2c1C(=O)NC1C(=O)N2C1SC(C)(C)C2C(=O)O (stereo unspecified)
[6]
  fluorescence slope change: 71.1% (active)

## O=C(O)/C=C/C(O)c1ccc(Cl)cc1 (stereo unspecified)
[5]
  period change: 0.15 h (inactive)
[7]
  inhibition: 1% (inactive)
[8]
  fluorescence ratio (interference): 1 (inactive)

## On1ccccc1=S
[6]
  fluorescence slope change: 9% (inactive)

## CNCC[C@@H](Oc1ccc(C(F)(F)F)cc1)c1ccccc1
[5]
  period change: 0.13 h (inactive)

## CCc1[nH]c(-c2ccc(OC)cc2)nc1-c1ccncc1
[9]
  parasite load remaining: 30.1% (inactive)
  viability: 82.4%

## CCCC(=O)Oc1ccc2[nH]c(C(=O)c3cc4ccccc4[nH]3)cc2c1
[9]
  parasite load remaining: 38.9% (inactive)
  viability: 104%

## c1ccc(-c2cnc(Nc3ccc(OCCN4CCCC4)cc3)s2)cc1
[9]
  parasite load remaining: 46.3% (inactive)
  viability: 100%

## COc1cc2ncnc(N3CCN(C(=O)Nc4ccc(Oc5ccccc5)cc4)CC3)c2cc1OC
[9]
  parasite load remaining: 27.2% (inactive)
  viability: 89.5%

## O=C1NC(=O)c2c1c(-c1ccccc1Cl)cc1[nH]c3ccc(O)cc3c21
[9]
  parasite load remaining: 32.6% (inactive)
  viability: 81%

## O=C(O)/C=C/c1cc(Br)c(Br)c(Br)c1Br
[9]
  parasite load remaining: 36.5% (inactive)
  viability: 98.8%

## Cc1cc(Nc2nc(-c3ccccc3)nc3ccccc23)n[nH]1
[9]
  parasite load remaining: 33.3% (inactive)
  viability: 117%
